# HPGD inh: inhibitors of human 15-hydroxyprostaglandin dehydrogenase (HPGD). purified HPGD, NADH fluorescence kinetic, PGE2 substrate. P15428. hit rate 4.3% among 150,000. Potency, µM, without a hit: top-dose activity change, negative = inhibition, most hits filed as inhibitors; active = well fitted inhibition curve with a large enough effect, not every such curve was filed as active; inconclusive = small, poorly fitted or top-dose-only effect, or another doubt; inactive = no such curve, though single readings can be large or run the other way; note: potency is the fitted concentration of half-maximal effect
#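 NADH formation kinetics: reaction with 30 uM PGE2 and 1 mM NAD+ (final), 20 nM enzyme, Tris-HCl pH 8 with Tween 20, after 15 min compound preincubation at room temperature. Fluorescence change, last versus first of five reads.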
# 15-hLO-2 inh: blocks human 15-lipoxygenase 2 activity | O15296 | purified 15hLO-2, xylenol orange hydroperoxide absorbance | Potency, µM (top dose mostly 57.1 µM), for inactives: top-dose activity change, negative = inhibition, actives largely listed as inhibitors | hit rate 0.56% among 110,000; note: potency is the fitted concentration of half-maximal effect; nearly all actives have a fitted effect of over 60% in size
#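 Screening format was qHTS against 50 nM purified 15hLO-2 in Hepes pH 7.5 with detergent. Activity follows hydroperoxide formation from 45 uM arachidonic acid, measured as 573:405 nm absorbance ratio of the ferric-xylenol orange complex.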
# PNC assembly inh: inhibitors of perinucleolar compartment assembly; hit rate 3.1% among 140,000; PC3M PTB-GFP, PNC prevalence imaging, 16 h; hits give low values; activity change (PNC), negative = inhibition, % at 10 µM;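 active = readout at or below -70, meaning at least 70% loss of cells showing the perinucleolar compartment, a nuclear body marking cancer cells; inconclusive = readout between -30 and a set limit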;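 note: plate controls were DMSO wells for no effect and camptothecin positive control wells for full effect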
#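 Compounds are pinned in duplicate onto adhered PC3M cells stably expressing GFP-tagged PTB and incubated 16 h at 37 C. Cells are then fixed, nuclei stained with Hoechst, and PNC-positive cells counted.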
# IMPase Li inh: IMPase inhibition in cells with lithium potentiation; CHO-M1 cells, IP1 TR-FRET (IP-One), carbachol + lithium; hit rate 0.35% among 210,000; Potency, µM (titrated, usually from 59.4 µM), inactives show at the highest dose activity, negative = IMPase inhibition, hits mostly inhibitors; AID 1457;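 note: IP1 builds up when IMPase is blocked and the TR-FRET signal falls; potency is the fitted concentration of half-maximal effect; plate controls were basal vehicle for no effect and high inhibitor control for full effect; nearly all actives have a fitted effect of over 50% in size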
#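 CHO cells stably expressing M1 receptor (2000/well) were cultured 16–30 h, then exposed to compounds with a small lithium addition for 30 min at 37C. IP1 was measured by TR-FRET competition; AC50 from Hill fits.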
# 12-hLO inh: blocks human 12-lipoxygenase activity. hit rate 0.12% among 150,000. P18054. Potency, µM (titrated, usually from 57.1 µM), inactives show at the highest dose activity change, negative = inhibition, hits mostly inhibitors. purified 12-hLO, xylenol orange hydroperoxide absorbance; note: potency is the fitted concentration of half-maximal effect; nearly all actives have a fitted effect of over 55% in size
# Target sequence (P18054 whole entry, looked up): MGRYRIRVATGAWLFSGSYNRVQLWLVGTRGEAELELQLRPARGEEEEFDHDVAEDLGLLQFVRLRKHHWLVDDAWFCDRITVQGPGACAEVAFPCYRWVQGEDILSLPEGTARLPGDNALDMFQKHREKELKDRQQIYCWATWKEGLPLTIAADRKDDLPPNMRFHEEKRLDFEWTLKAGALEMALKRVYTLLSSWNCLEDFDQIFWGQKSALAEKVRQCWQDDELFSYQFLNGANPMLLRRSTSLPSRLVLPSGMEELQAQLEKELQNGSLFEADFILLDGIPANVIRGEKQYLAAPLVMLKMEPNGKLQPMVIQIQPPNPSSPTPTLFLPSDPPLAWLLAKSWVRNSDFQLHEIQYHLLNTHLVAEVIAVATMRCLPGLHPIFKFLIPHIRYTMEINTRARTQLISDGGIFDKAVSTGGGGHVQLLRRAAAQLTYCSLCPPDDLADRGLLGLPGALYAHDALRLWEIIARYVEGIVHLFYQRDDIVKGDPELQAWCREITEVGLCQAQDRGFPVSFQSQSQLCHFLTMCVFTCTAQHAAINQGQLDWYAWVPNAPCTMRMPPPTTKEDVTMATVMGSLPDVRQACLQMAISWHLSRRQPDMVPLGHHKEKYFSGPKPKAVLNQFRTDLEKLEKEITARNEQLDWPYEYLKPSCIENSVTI
#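 Purified human 12hLO (150 nM), preincubated 15 min with compound, then 40 uM arachidonic acid for 30 min, room temperature, Hepes pH 7.0 with 0.01% Triton X-100. Hydroperoxide detected by ferrous iron/xylenol orange; 573/405 nm absorbance ratio gives reaction progress.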
# IMPase inh: IMPase inhibition in cells; inhibition (IP1 accumulation), % at 46.1 µM; CHO-M1 cells, IP1 accumulation, HTRF TR-FRET ratio; 120,000 tested, under 10 active; active = well fitted curve in the direction sought with a large enough effect in the signal ratio, not every such curve was filed as active; inconclusive = small, poorly fitted or top-dose-only effect, or a change in a side signal; inactive = no such curve, though single readings can be large or run the other way; the % refers to the signal ratio;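 note: cells stimulated with carbachol in lithium chloride buffer; plate controls were DMSO basal wells for no effect and reference inhibitor wells for full effect; higher means more IMPase inhibition seen as more IP1 and lower FRET ratio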
#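 Measured: the HTRF emission ratio (665/620 nm) plus the 620 nm donor channel, each fitted to the Hill equation to give AC50. Cells were CHO-M1 given compounds up to 46 uM and a 30 min carbachol stimulation at 37C.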
# * marks the source's active call; other numbers are inactive results; ? = inconclusive; / = no result given; [ ] = another dose, or the depositor's remark. Only some compounds are listed: those with a hit (about 5.4% of all), similar ones and a draw of the others. Unless noted, calls come from the whole dose curve; as a rule, active = well fitted curve in the direction sought with a large enough effect; inconclusive = small, poorly fitted or top-dose-only effect, or another doubt; inactive = no such curve, though single readings can be large; an effect the other way counts as inactive or inconclusive. Unless noted, % is set by controls: 0 for no effect and ±100 for the full control effect.
SMILES,HPGD inh,15-hLO-2 inh,PNC assembly inh,IMPase Li inh,12-hLO inh,IMPase inh
O=C(ON=C1CCN(S(=O)(=O)c2ccccc2)CC1)c1ccccc1,5%,/,?,4%[38.3 µM],1%,1
COC(=O)c1ccc(C(=O)Nc2ccc3nc(-c4cccnc4)[nH]c3c2)cc1,-9%,-6%,-83*,6%,7%,-2
COc1cc(NC(=O)C2CCCN(S(=O)(=O)c3cccc4nsnc34)C2)cc(OC)c1 (stereo not given),-17%,-2%,11,4%[38.3 µM],-7%,9
COC(=O)c1nc(N)sc1-c1ccccc1,?,-1%[2.29 µM],-4,6%[38.3 µM],-2%,-15
Cc1cc2nc(CCN(Cc3cccnc3)C(=S)Nc3ccccc3)[nH]c2cc1C,-1%,28%[11.4 µM],-86*,?,-2%,-3[1.84 µM]
CCOC(=O)c1ccc(NS(C)(=O)=O)cc1,?,1%,13,11%[38.3 µM],1%,5
N#Cc1ccc(CS(=O)(=O)c2nnnn2C2CCCCC2)cc1,-2%,/,/,2%,/,/
O=C1C=C(NCc2ccco2)CC(c2ccc(Cl)cc2)C1 (stereo not given),-8%,-13%,?,16%[38.3 µM],-12%,-5
N#CCCCS(=O)(=O)c1nc2ccccc2s1,-21%,/,/,3%,/,/
CCOC(=O)c1ccc(NC(=O)CC2Sc3ncnn3C2=O)cc1 (stereo not given),16µM*,-27%,?,12%,-1%,19
Oc1ccc(N=Nc2cccc(C(F)(F)F)c2)cc1C=Nc1ccc(N2CCOCC2)cc1,?,/,41,-1%,-2%,/
O=[N+]([O-])c1ccc(NNC(=S)Nc2ccc(F)cc2)cc1,22µM*,/,?,23%,?,?
CCCCCOP(=O)(c1ccccc1)c1ccccc1,-4%,/,-108*,4%,-1%,/
CN(C(=O)c1cc2sccc2n1C)C1CCCCC1,18µM*,-8%,21,8%,0%,0
COC(=O)[C@@H](O)CC[C@@H](C)Cc1c(OC)c(OC)c(C)c(OC)c1OC,-6%,/,/,-2%,/,/
COc1ccc(C2=NCC(CSc3nccc(=O)[nH]3)S2)cc1 (stereo not given),14µM*,/,-12,-5%[38.3 µM],-1%,2
COc1ccc(N=C2NC(=O)/C(=C\C=C\c3ccccc3)S2)cc1,/,/,/,-10%,/,/
O=C1CC(N2CCC(c3nc4ccccc4o3)CC2)C(=O)N1c1ccc(Cl)c(C(F)(F)F)c1 (stereo not given),20µM*,?,14,-6%[38.3 µM],-16%,1
CCCCOC(=O)CNc1n[nH]c(=S)[nH]c1=O,25µM*,2%,?,4µM*,-2%,?
CC(=O)c1c(N(C)C)ccnc1C(F)(F)F,-12%,0%,6,8%[38.3 µM],3%,2
CC(C)[C@H](NC(=O)c1ccccc1)C(=O)OCC(=O)NCCC1=CCCCC1,-4%,/,1,-4%,1%,/
COc1cccc(-c2nc(SCC(=O)NC3CCCC3)c(-c3ccc(F)cc3)[nH]2)c1,/,/,/,/,/,2
CCOCCn1c(SC)nc2c1c(=O)[nH]c(=O)n2C,20µM*,-4%[2.29 µM],9,-11%[38.3 µM],2%,-11
O=C(O)c1cccc(S(=O)(=O)N2CCCC2)c1,-18%,8%,16,9%[38.3 µM],-1%,-5
CCOc1ccc(NC(=S)NC(=O)/C=C/c2ccc(OC)c(OC)c2)c([N+](=O)[O-])c1,22µM*,?,6,-25%[38.3 µM],-8%,5
SMILES,HPGD inh,15-hLO-2 inh,PNC assembly inh,IMPase Li inh,12-hLO inh,IMPase inh
CCCOC(=O)c1c(-c2ccc(C)cc2C)csc1NC(=O)C1C2CCC(O2)C1C(=O)O (stereo not given),22µM*,/,-12,-2%,-5%,/
CO[C@@H]1/C=C\O[C@]2(C)Oc3c(C)c(O)c4c(O)c(c(CN5CCN(C)CC5)c(O)c4c3C2=O)NC(=O)/C(C)=C\C=C[C@@H](C)[C@@H](O)[C@H](C)[C@@H](O)[C@H](C)[C@H](OC(C)=O)[C@@H]1C,/,-7%[11.4 µM],/,/,-8%[11.4 µM],/
Cc1ccc(/C=N/n2c(-c3ccncc3)n[nH]c2=S)o1,/,/,/,2%,/,/
CC1CCCCN1C(=O)/C(=C\c1ccccc1)c1ccccc1 (stereo not given),14µM*,-11%,28,4%[38.3 µM],6%,7
O=c1cc(-c2ccccc2[N+](=O)[O-])oc2ccccc12,/,/,/,6%,/,/
C=CCNc1ncnc2c1cnn2-c1ccc(C)cc1C,14µM*,0%,6,21%[38.3 µM],-11%,-2
COc1ccc(OCC(=O)NC(=S)Nc2ccc3c4c(cccc24)CC3)cc1,?,/,-11,7.1µM*,-2%,/
CCNc1ncc2nc(-c3ccc(Cl)cc3)c(=O)n(Cc3cccs3)c2n1,/,1%,/,-11%,/,/
Cc1ccc(-c2cc(=O)c3ccccc3[nH]2)cc1,?,18%[0.0915 µM],27,9%,-3%[0.00818 µM],/
FC(F)(F)c1nnc2c(Sc3ccc(Cl)cc3)nc3ccccc3n12,?,-1%,?,18µM*,0%,7
CN1CCc2nc(N)nc(-c3nc(N)nc4c3CN(C)CC4)c2C1,-1%,-9%[11.4 µM],/,-8%,0%[11.4 µM],/
O=C(Nc1ccc2c(c1)OCO2)N1CCN(C(=O)C2CCCO2)CC1 (stereo not given),-12%,/,-100*,-1%,6%,9
CCCCOn1c(C)c(C(C)=O)c2c3no[n+]([O-])c3ccc21,/,/,/,16%,/,/
CC(=O)N1[C@H](C)C=C[C@]1(Cc1ccccc1)C(=O)NCc1ccc(C)o1,14µM*,20%,/,-5%,-9%,/
COC(=O)c1cc(=O)n(CCc2ccccc2)c(=Nc2ccc(F)cc2)s1,-9%,-4%,-83*,40%[38.3 µM],-9%,16
CN(C)S(=O)(=O)c1cccc(C(=O)Nc2ccccc2[N+](=O)[O-])c1,40µM*,/,-7,6%,-3%,/
c1ccc2c(c1)CCCC2C1=NCCN1 (stereo not given),-2%,4%,18,1%,-12%,/
COc1ccccc1C(=O)C1Nc2ccccc2-c2nnc(SC)nc2O1 (stereo not given),-15%,/,-104*,11%,-10%,-3
O=C(c1ccc(Cl)cc1)N1CCC(O)(CSc2ccccc2)CC1,-3%,5%[11.4 µM],-91*,21%[38.3 µM],2%,-12[1.84 µM]
Cc1ccc(C(=O)c2cc([N+](=O)[O-])ccc2N2CCOCC2)cc1,-6%,/,-96*,5%,1%,/
CC(C)(C)CC(=O)Nc1ccc(Nc2ccccc2)cc1,14µM*,-22%,?,-6%[38.3 µM],-8%,-6
O=C1S/C(=C/c2ccc(N3CCOCC3)o2)C(=O)N1Cc1ccc(F)cc1,-8%,1.3µM*,36,-17%[38.3 µM],?,5
CCOC(=O)C1=C(C)Nc2ccc(C)cc2S1,-12%,4µM*,1,12%[38.3 µM],?,4

# Compound activity from PubChem BioAssay.
